Test results: PubChem BioAssay
Where “and” joins values, the source holds several entries; their conditions need not be identical. Identical values can stand only once. Calls of active or inactive are those of the source.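 Rule for the calls, unless noted: active = thallium flux through the channel raised or lowered by more than 3 SD from vehicle-only wells, actives on both sides; inactive = the rest.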

What was measured:
[1] = liver-stage malaria parasite growth inhibition, primary screen, cell-based, HepG2, luciferase luminescence, HepG2 viability (AID 624349; in the data active = parasite load remaining mostly below about 12%, no sharp cut-off; inactive = mostly above about 10%;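 note: 100% = mean of DMSO negative control wells on the same plate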); conditions: P. berghei liver stage in HepG2, luciferase luminescence, concentration not given here; parasite load remaining: stronger effect = lower value; viability: measured here: HepG2 viability without parasites
[2] = Cy5 fluorescence interference with SSB-bound oligo, artefact control for HCV NS3 helicase inhibitor project, biochemical, NIH Clinical Collection, E. coli SSB (AID 743268; call rule not given here)
[3] = system: Hepatitis C virus NS3 helicase; experiment: HCV NS3 helicase inhibitors, primary screen, biochemical, fluorescence polarization, NIH Clinical Collection (AID 743270; call rule not given here); conditions: NS3 helicase binding to Cy5-dT15 DNA, stronger effect = higher value, concentration not given here
[4] = molecular target: Single-stranded DNA-binding protein (Escherichia coli (strain K12)) (UniProt P0AGE0); experiment: E. coli SSB displacement from DNA, counter-screen for HCV NS3 helicase inhibitor project, biochemical, fluorescence polarization, NIH Clinical Collection (AID 743271; in the data active = inhibition above about 28%); conditions: stronger effect = higher value, concentration not given here
[5] = fluorescence interference in NS3h assay format, artefact control for HCV NS3 helicase inhibitor project, biochemical, NIH Clinical Collection (AID 743272; call rule not given here;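 note: HCV NS3 helicase with a Cy5 labelled single stranded DNA probe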); conditions: fluorescence interference counterscreen, stronger effect = lower value
[6] = system: Neuropilin-2 / VEGF-C interaction (human); experiment: inhibitors of NRP2–VEGF-C binding, biochemical, microplate binding format, z-score (AID 743281; call rule not given here); conditions: microplate NRP2/VEGF-C binding assay; stronger effect = lower value
[7] = modulation of C. elegans fzo-1 (AID 1259413; call rule not given here;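 note: fzo-1 mutant C. elegans worms in liquid wells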); conditions: C. elegans fzo-1 modulator screen, mean read-out; stronger effect = higher value
[8] = sensitizers of A549 cells to miR-34 induction, primary screen, imaging, A549 dox-inducible miR-34, nuclei and caspase counts (AID 1347080;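 active = compounds whose cell count with miR-34 switched on is under 0.7 times the count with it off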); conditions: A549 miR-34 inducible, Hoechst nuclei count, 48 h
F380Y = experiment: modulators of BK channel variants, profiling panel, selectivity assay, cell-based, U2OS BacMam, thallium flux, beta subunits (AID 1259406); conditions: at 30 µM;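 note: initial slope of Thallos dye fluorescence rise after thallium is added; log ratio against the mean of 0.3% DMSO vehicle wells on the same plate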
F380Y/beta1 = experiment: as above; conditions: at 30 µM
F380Y/beta2Delta = experiment: as above; conditions: at 30 µM
F380Y/beta4 = experiment: as above; conditions: at 30 µM
[9] = molecular target: Calcium-activated potassium channel subunit alpha-1 (Homo sapiens) + Leucine-rich repeat-containing protein 26 (Homo sapiens) (UniProt Q12791+Q2I0M4); experiment: as above; conditions: F380Y/Slo1WT/gamma1, at 30 µM
Chain of Calcium-activated potassium channel subunit alpha-1 (Homo sapiens) + Leucine-rich repeat-containing protein 26 (Homo sapiens) (Q2I0M4 whole entry, looked up, one chain of several): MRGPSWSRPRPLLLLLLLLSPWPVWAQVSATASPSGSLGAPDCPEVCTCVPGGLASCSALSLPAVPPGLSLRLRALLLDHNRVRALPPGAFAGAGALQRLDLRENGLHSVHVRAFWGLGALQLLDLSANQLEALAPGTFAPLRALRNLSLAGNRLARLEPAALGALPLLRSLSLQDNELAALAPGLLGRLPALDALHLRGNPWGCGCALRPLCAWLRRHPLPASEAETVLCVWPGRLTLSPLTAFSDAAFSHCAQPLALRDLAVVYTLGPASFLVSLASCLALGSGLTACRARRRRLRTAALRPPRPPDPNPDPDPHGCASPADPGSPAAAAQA

R275C = experiment: as above; conditions: at 30 µM
R275C/beta1 = experiment: as above; conditions: at 30 µM
R275C/beta2Delta = experiment: as above; conditions: at 30 µM
R275C/beta4 = experiment: as above; conditions: at 30 µM
R275C/Slo1WT/beta2 = experiment: as above; conditions: at 30 µM
[10] = measured here: relative caspase fold change +Dox/-Dox
[11] = measured here: total cells with miR-34 induction, stronger effect = lower value
[12] = measured here: total cells without miR-34 induction

CC(C)[C@]12O[C@H]1[C@@H]1O[C@]13[C@]1(O[C@H]1C[C@H]1C4=C(CC[C@@]13C)C(=O)OC4)[C@@H]2O
1.51: fold change [8, 10]
1300: cell count [8, 12]
67.7%: viability [1]
inactive: parasite load remaining [1] 122% | fluorescence ratio [2] 1.04 | inhibition [3] -2.77% | inhibition [4] -6.26% | fluorescence ratio [5] 1.03 | z-score [6] 0.859 | mean signal [7] 159 | fold change ([8]; stronger effect = lower value) 1.04 | log fold change Tl+ flux (F380Y) -0.0264 | log fold change Tl+ flux (F380Y/beta1) -0.0154 | log fold change Tl+ flux (F380Y/beta2Delta) -0.0407 | log fold change Tl+ flux (F380Y/beta4) 0.00828 | log fold change Tl+ flux [9] 0.0324 | log fold change Tl+ flux (R275C) -0.0177 | log fold change Tl+ flux (R275C/beta1) 0.0288 | log fold change Tl+ flux (R275C/beta2Delta) 0.0395 | log fold change Tl+ flux (R275C/beta4) 0.0135 | log fold change Tl+ flux (R275C/Slo1WT/beta2) 0.00131
1360: cell count [8, 11]

CN1CC[C@]2(c3cccc(O)c3)Cc3nc4ccccc4cc3C[C@H]2C1
65.5%: viability [1]
inactive: parasite load remaining [1] 54.3% | fluorescence ratio [2] 0.96 | inhibition [3] -8.08% | inhibition [4] -1.97% | fluorescence ratio [5] 0.98 | z-score [6] -0.954 | mean signal [7] 226

CN=C1CN(O)C(c2ccccc2)=c2cc(Cl)ccc2=N1
11000: cell count [8, 12]
68.2%: viability [1]
inactive: parasite load remaining [1] 61% | fluorescence ratio [2] 0.93 | inhibition [3] -3.71% | inhibition [4] 1.97% | fluorescence ratio [5] 0.94 | z-score [6] 0.413 | mean signal [7] 209 | fold change ([8]; stronger effect = lower value) 0.896 | log fold change Tl+ flux (F380Y) 0.0582 | log fold change Tl+ flux (F380Y/beta1) 0.0256 | log fold change Tl+ flux (F380Y/beta2Delta) 0.0735 | log fold change Tl+ flux (F380Y/beta4) 0.0618 | log fold change Tl+ flux [9] 0.00615 | log fold change Tl+ flux (R275C) -0.0835 | log fold change Tl+ flux (R275C/beta2Delta) 0.0426 | log fold change Tl+ flux (R275C/beta4) 0.0262 | log fold change Tl+ flux (R275C/Slo1WT/beta2) -0.0229
9820: cell count [8, 11]
active: log fold change Tl+ flux (R275C/beta1) 0.11
1.36: fold change [8, 10]

C[C@]12CCC(=O)C[C@@H]1CC[C@@H]1[C@@H]2CC[C@@]2(C)[C@H]1CC[C@]2(C)O
inactive: parasite load remaining [1] 79.1% | fluorescence ratio [2] 1.04 | inhibition [3] -0.4% | inhibition [4] -3.18% | fluorescence ratio [5] 0.92 | log fold change Tl+ flux (F380Y) 0.00819 | log fold change Tl+ flux (F380Y/beta1) -0.00468 | log fold change Tl+ flux (F380Y/beta2Delta) 0.0319 | log fold change Tl+ flux (F380Y/beta4) 0.0289 | log fold change Tl+ flux [9] 0.0101 | log fold change Tl+ flux (R275C) -0.0214 | log fold change Tl+ flux (R275C/beta1) 0.0156 | log fold change Tl+ flux (R275C/beta2Delta) 0.0537 | log fold change Tl+ flux (R275C/beta4) 0.00195 | log fold change Tl+ flux (R275C/Slo1WT/beta2) 0.012
70.4%: viability [1]

C[C@]12CC[C@H](O)CC1=CC[C@@H]1[C@@H]2CC[C@@]2(C)[C@H]1CC[C@]2(C)O
inactive: parasite load remaining [1] 67.4% | fluorescence ratio [2] 1.04 | inhibition [3] -1.19% | inhibition [4] -4.72% | fluorescence ratio [5] 1.02 | log fold change Tl+ flux (F380Y) 0.0283 | log fold change Tl+ flux (F380Y/beta1) 0.0442 | log fold change Tl+ flux (F380Y/beta2Delta) 0.0164 | log fold change Tl+ flux (F380Y/beta4) 0.0285 | log fold change Tl+ flux [9] 0.0157 | log fold change Tl+ flux (R275C) 0.0183 | log fold change Tl+ flux (R275C/beta1) 0.0261 | log fold change Tl+ flux (R275C/beta2Delta) -0.00697 | log fold change Tl+ flux (R275C/beta4) -0.00925 | log fold change Tl+ flux (R275C/Slo1WT/beta2) 0.057
70.8%: viability [1]

O=C1CN=C(c2ccccc2)c2cc([N+](=O)[O-])ccc2N1
active: log fold change Tl+ flux (R275C/beta1) -0.097
inactive: parasite load remaining [1] 89.5% | fluorescence ratio [2] 1.05 | inhibition [3] 5.94% | inhibition [4] 2.21% | fluorescence ratio [5] 1.04 | z-score [6] 1.12 | mean signal [7] 253 | fold change ([8]; stronger effect = lower value) 0.945 | log fold change Tl+ flux (F380Y) 0.0223 | log fold change Tl+ flux (F380Y/beta1) -0.0368 | log fold change Tl+ flux (F380Y/beta2Delta) 0.0172 | log fold change Tl+ flux (F380Y/beta4) 0.0387 | log fold change Tl+ flux [9] 0.000443 | log fold change Tl+ flux (R275C) -0.0214 | log fold change Tl+ flux (R275C/beta2Delta) 0.0168 | log fold change Tl+ flux (R275C/beta4) 0.0133 | log fold change Tl+ flux (R275C/Slo1WT/beta2) 0.00947
9590: cell count [8, 12]
68.5%: viability [1]
1.76: fold change [8, 10]
9060: cell count [8, 11]

C[C@]12CC[C@H]3[C@@H](CCC4=CC(=O)CC[C@@H]43)[C@@H]1CC[C@@H]2O
73.7% and 87.5%: viability [1]
8170: cell count [8, 11]
8800: cell count [8, 12]
inactive: parasite load remaining [1] 113% and 109% | fluorescence ratio [2] 1 | inhibition [3] -4.36% | inhibition [4] -0.87% | fluorescence ratio [5] 0.98 | fold change ([8]; stronger effect = lower value) 0.927 | log fold change Tl+ flux (F380Y) 0.0331 | log fold change Tl+ flux (F380Y/beta1) 0.000378 | log fold change Tl+ flux (F380Y/beta2Delta) 0.0141 | log fold change Tl+ flux (F380Y/beta4) 0.0107 | log fold change Tl+ flux [9] 0.0229 | log fold change Tl+ flux (R275C) -0.0315 | log fold change Tl+ flux (R275C/beta1) 0.00735 | log fold change Tl+ flux (R275C/beta2Delta) -0.0135 | log fold change Tl+ flux (R275C/beta4) -0.0252 | log fold change Tl+ flux (R275C/Slo1WT/beta2) -0.0416
1.32: fold change [8, 10]
